The values below come from ChEMBL document CHEMBL1961873, “Compounds: GSK PKIS; Assays: Nanosyn kinase panel” (2012).

Assay [1] concerns the target Ribosomal protein S6 kinase alpha-6 (Homo sapiens) (UniProt Q9UK32). To be noted: at 1 µM.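 Also: each value is a mean inhibition of RSK4 from a GSK PKIS panel screen.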
The target of assay [2] is T1, Serine/threonine-protein kinase Sgk1 (Homo sapiens) (UniProt O00141).
T1 sequence (whole entry): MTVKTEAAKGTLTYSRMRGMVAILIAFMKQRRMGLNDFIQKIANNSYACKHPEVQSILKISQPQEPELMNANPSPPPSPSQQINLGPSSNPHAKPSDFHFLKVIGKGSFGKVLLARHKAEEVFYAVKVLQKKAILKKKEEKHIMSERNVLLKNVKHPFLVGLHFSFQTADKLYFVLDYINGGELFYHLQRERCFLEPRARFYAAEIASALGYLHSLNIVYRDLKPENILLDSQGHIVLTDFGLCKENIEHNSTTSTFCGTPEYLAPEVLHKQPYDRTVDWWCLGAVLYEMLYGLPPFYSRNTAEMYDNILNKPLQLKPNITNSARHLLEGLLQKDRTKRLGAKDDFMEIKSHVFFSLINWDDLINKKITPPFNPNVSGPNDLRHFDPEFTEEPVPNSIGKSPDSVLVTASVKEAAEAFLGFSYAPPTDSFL
To be noted: at 0.1 µM.

In assay [3] the target is T1, Serine/threonine-protein kinase Sgk1 (Homo sapiens). To be noted: at 1 µM.
Assay [4] deals with T2, Serine/threonine-protein kinase Sgk2 (Homo sapiens) (UniProt Q9HBY8).
T2 sequence (whole entry): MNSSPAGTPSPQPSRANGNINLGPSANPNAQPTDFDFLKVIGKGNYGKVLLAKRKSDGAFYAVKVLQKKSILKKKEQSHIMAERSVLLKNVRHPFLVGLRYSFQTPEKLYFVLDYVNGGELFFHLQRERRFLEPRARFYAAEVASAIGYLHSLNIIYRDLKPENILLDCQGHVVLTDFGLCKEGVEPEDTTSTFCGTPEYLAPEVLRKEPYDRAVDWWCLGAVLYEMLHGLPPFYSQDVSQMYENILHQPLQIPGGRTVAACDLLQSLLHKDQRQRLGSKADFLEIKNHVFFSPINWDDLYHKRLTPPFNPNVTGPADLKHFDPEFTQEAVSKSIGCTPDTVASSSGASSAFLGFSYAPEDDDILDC
To be noted: at 0.1 µM.

The target of assay [5] is T2, Serine/threonine-protein kinase Sgk2 (Homo sapiens). The settings on record: at 1 µM.
Assay [6] concerns the target T3, Serine/threonine-protein kinase Sgk3 (Homo sapiens) (UniProt Q96BR1).
T3 sequence (whole entry): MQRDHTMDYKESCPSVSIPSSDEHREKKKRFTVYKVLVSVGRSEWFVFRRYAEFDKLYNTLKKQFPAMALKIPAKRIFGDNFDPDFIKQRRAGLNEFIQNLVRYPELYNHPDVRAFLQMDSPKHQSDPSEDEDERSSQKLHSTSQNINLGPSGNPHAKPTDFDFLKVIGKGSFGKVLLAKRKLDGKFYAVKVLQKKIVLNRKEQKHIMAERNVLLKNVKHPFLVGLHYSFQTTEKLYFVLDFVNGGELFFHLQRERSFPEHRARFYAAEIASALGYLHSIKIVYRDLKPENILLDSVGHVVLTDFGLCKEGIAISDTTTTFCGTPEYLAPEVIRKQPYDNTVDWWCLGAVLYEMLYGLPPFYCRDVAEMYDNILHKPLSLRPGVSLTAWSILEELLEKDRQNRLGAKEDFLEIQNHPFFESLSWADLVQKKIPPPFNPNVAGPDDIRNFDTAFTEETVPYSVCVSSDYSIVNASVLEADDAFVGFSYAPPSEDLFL
The settings on record: at 0.1 µM.

For assay [7], the target named is T3, Serine/threonine-protein kinase Sgk3 (Homo sapiens). To be noted: at 1 µM.
In assay [8] the target is 5'-AMP-activated protein kinase catalytic subunit alpha-1 (Homo sapiens) (UniProt Q13131). To be noted: at 0.1 µM.
5'-AMP-activated protein kinase catalytic subunit alpha-1 (Homo sapiens), sequence (Q13131 whole entry, looked up): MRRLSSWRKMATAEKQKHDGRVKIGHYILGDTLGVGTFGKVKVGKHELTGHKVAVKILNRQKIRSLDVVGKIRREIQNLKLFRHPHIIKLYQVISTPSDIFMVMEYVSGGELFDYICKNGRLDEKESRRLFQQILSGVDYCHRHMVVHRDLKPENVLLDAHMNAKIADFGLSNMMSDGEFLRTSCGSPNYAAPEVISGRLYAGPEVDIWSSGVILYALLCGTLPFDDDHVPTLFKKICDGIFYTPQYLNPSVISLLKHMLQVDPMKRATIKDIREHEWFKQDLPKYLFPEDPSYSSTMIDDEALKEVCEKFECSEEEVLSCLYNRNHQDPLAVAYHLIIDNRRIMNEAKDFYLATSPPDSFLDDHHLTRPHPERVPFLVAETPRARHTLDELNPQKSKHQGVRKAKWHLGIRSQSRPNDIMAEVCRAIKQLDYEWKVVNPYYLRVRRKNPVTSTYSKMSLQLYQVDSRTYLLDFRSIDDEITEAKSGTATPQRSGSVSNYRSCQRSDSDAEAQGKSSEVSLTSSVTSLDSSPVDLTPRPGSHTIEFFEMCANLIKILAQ
Assay [9] has the same target. To be noted: at 1 µM.
Assay [10] addresses 5'-AMP-activated protein kinase catalytic subunit alpha-2 (Homo sapiens) (UniProt P54646). To be noted: at 0.1 µM.
Assay [11] has the same target. To be noted: at 1 µM.
Assay [12] has as its target T4, NUAK family SNF1-like kinase 1 (Homo sapiens) (UniProt O60285).
T4 sequence (whole entry): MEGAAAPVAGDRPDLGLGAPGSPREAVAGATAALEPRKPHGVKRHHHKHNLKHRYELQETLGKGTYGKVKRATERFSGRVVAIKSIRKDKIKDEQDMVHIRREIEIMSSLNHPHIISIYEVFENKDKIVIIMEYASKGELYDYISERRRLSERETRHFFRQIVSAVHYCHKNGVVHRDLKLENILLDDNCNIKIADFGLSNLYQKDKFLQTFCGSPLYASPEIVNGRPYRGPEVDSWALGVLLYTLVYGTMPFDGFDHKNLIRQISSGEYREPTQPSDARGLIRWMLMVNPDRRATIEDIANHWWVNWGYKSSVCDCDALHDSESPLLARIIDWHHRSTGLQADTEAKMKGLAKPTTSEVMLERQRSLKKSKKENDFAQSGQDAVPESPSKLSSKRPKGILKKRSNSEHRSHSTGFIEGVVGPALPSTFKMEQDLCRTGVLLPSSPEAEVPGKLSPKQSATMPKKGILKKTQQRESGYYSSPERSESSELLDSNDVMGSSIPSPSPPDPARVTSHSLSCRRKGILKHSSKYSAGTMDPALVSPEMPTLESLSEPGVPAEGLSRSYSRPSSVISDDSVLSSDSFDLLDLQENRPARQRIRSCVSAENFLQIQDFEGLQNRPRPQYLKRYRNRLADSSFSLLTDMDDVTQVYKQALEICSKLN
The settings on record: at 0.1 µM.

In assay [13] the target is T4, NUAK family SNF1-like kinase 1 (Homo sapiens). The settings on record: at 1 µM.
Assay [14] deals with T5, Serine/threonine-protein kinase BRSK1 (Homo sapiens) (UniProt Q8TDC3).
T5 sequence (whole entry): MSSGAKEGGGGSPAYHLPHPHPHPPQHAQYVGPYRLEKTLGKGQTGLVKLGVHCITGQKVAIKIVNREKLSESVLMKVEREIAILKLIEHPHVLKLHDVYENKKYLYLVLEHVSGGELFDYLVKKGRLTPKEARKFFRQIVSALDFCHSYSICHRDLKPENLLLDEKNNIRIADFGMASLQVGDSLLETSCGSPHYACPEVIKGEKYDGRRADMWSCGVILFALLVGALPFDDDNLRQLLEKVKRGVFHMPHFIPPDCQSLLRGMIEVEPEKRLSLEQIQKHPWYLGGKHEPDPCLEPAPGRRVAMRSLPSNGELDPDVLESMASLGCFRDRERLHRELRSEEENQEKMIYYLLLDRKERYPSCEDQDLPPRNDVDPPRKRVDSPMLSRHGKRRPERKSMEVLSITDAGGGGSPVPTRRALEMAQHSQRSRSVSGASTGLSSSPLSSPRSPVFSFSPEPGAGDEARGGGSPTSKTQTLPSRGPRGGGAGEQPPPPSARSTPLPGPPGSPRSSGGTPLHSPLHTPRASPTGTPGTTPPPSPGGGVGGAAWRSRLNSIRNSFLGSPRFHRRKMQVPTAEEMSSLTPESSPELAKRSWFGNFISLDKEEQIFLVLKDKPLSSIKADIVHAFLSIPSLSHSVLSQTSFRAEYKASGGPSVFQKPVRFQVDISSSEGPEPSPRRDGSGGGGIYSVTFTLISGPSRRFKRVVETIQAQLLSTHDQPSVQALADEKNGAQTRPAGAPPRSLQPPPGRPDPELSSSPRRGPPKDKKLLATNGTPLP
To be noted: at 0.1 µM.

Assay [15] deals with T5, Serine/threonine-protein kinase BRSK1 (Homo sapiens). The settings on record: at 1 µM.
Assay [16] has as its target T6, Serine/threonine-protein kinase BRSK2 (Homo sapiens) (UniProt Q8IWQ3).
T6 sequence (whole entry): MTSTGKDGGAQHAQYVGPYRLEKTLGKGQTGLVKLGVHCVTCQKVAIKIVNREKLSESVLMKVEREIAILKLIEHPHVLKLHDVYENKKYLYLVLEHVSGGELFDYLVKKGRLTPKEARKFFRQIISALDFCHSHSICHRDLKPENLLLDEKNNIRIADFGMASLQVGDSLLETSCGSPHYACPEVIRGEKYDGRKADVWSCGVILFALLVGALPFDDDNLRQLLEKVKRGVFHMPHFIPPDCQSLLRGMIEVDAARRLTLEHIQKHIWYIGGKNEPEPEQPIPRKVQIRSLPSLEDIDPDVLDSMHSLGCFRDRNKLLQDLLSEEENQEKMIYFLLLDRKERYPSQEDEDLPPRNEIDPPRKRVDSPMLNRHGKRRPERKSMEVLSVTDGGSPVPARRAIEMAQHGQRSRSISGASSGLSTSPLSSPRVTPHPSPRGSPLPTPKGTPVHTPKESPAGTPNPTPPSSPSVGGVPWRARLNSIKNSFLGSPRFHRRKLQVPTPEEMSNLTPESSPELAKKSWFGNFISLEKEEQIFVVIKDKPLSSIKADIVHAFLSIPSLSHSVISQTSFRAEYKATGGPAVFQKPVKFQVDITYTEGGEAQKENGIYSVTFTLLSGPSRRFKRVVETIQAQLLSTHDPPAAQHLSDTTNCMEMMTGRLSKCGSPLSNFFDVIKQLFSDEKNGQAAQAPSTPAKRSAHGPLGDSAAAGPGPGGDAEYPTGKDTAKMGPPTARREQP
To be noted: at 0.1 µM.

The target in assay [17] is T6, Serine/threonine-protein kinase BRSK2 (Homo sapiens). The settings on record: at 1 µM.
Assay [18] has as its target Calcium/calmodulin-dependent protein kinase type 1D (Homo sapiens) (UniProt Q8IU85). To be noted: at 0.1 µM.
Assay [19] shares this target. The settings on record: at 1 µM.
Assay [20] has as its target Calcium/calmodulin-dependent protein kinase type II subunit alpha (Homo sapiens) (UniProt Q9UQM7). To be noted: at 0.1 µM.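 Also: reported values are averages (mean inhibition of CAMK2A).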

Calcium/calmodulin-dependent protein kinase type 1D (Homo sapiens), sequence (Q8IU85 whole entry, looked up): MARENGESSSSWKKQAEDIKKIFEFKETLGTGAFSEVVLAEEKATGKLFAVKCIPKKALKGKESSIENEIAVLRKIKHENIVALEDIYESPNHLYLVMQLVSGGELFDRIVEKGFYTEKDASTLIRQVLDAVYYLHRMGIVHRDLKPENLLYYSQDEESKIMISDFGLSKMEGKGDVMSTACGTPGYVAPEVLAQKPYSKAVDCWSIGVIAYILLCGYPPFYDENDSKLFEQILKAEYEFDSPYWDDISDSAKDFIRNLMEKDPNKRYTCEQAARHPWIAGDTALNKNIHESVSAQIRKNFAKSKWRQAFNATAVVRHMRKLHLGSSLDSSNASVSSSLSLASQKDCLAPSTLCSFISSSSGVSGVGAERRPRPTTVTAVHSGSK
Calcium/calmodulin-dependent protein kinase type II subunit alpha (Homo sapiens), sequence (Q9UQM7 whole entry): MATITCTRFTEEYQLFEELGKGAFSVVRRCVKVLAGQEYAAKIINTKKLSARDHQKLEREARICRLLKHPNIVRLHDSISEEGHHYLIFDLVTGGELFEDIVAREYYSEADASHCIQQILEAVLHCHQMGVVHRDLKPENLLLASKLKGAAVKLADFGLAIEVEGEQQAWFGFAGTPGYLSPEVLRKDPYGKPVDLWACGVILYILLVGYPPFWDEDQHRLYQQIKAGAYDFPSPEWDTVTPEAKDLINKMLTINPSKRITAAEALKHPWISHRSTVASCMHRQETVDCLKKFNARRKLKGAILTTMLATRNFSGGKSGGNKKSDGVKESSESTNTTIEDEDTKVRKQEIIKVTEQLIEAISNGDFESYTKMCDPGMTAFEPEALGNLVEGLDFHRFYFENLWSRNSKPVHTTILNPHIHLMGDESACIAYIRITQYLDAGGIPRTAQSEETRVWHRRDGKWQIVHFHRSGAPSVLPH
5'-AMP-activated protein kinase catalytic subunit alpha-2 (Homo sapiens), sequence (P54646 whole entry, looked up): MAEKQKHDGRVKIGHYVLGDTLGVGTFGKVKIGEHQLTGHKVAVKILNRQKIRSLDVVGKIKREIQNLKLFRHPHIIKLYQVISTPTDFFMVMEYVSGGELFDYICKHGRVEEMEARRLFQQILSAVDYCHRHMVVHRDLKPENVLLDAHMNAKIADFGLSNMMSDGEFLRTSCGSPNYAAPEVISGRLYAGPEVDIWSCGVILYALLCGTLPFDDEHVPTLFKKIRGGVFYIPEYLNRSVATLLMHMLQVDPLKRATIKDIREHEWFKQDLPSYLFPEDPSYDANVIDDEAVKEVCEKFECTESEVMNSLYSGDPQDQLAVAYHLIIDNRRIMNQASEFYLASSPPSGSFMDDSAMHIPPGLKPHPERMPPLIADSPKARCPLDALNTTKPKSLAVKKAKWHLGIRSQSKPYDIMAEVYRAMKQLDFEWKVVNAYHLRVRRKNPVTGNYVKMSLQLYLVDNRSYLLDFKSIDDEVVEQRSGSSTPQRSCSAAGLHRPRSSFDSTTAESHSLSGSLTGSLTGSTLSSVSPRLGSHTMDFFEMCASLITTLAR
Ribosomal protein S6 kinase alpha-6 (Homo sapiens), sequence (Q9UK32 whole entry): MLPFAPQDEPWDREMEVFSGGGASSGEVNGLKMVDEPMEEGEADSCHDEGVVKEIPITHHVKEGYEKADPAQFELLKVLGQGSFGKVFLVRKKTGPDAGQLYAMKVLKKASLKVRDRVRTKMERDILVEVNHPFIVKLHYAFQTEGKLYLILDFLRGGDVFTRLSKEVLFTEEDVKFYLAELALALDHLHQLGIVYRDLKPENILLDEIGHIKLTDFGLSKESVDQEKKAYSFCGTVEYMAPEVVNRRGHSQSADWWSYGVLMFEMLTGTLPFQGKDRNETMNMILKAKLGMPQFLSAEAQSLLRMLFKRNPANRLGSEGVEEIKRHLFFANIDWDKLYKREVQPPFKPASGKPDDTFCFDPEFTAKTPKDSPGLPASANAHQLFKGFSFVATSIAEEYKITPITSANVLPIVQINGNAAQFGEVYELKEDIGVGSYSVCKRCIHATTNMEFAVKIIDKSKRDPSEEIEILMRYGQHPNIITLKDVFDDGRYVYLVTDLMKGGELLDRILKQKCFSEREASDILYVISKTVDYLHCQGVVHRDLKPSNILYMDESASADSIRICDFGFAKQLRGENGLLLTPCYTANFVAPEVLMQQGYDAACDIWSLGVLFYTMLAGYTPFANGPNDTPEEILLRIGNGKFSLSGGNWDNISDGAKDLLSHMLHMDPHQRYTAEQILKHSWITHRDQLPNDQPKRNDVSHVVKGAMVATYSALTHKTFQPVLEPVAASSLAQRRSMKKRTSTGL

As for `COC(=O)Nc1nc2cc(Oc3ccc(NC(=O)Nc4cccc(Br)c4)cc3)ccc2[nH]1`, the inhibition (usually the change of the read-out against control, counted positive when it falls) in [1] amounted to 1.35%; in [2], 4.42%; in assay [3], 6.16%; in assay [4], 2.07%; in assay [5] it was 3.07%; in assay [6], 2.77%. Moreover, the inhibition worked out at 3.45% in [7]; 2.86% in assay [8]; 2.58% in assay [9]; 0.56% in [10]; 4.23% in assay [11]; 3.02% in [12]. The inhibition was 2.47% in [13]; -0.15% in [14]; 0.86% in assay [15]; 2% in [16]; 0.84% in assay [17]; 1.16% in [18]. The values for the inhibition in [19] and in assay [20] were 0.29% and 3.25%, respectively.
On to `CCn1c(-c2nonc2N)nc2ccc(F)cc21`, for which the inhibition in [1] came to 3.11%; in assay [2] it was 4.63%; in assay [3] it was 5.34%; in assay [4], 0.38%; in [5], 7.92%; in [6], 4.43%. The inhibition was 9.8% in [7]; 5.34% in assay [8]; 5.71% in assay [9]; 4.08% in [10]; 3.56% in assay [11]; 1.74% in assay [12]. In addition, the inhibition stood at 2.03% in [13]; 0.43% in assay [14]; 1.87% in [15]; 1.78% in assay [16]; 5.06% in [17]; 0.45% in [18]. For the same compound, the inhibition in assay [19] was -0.34%; in assay [20], 4.39%.
On to `NS(=O)(=O)c1ccc(-c2cc3ccncc3cc2OCc2ccccc2)cc1`, for which the inhibition is 0.34% in assay [1]; 2.5% in assay [2]; 2.69% in assay [3]; 1.44% in [4]; -1.22% in [5]; 0.75% in assay [6]. Moreover, the inhibition in assay [7] is 2.72%; in [8] it was 2.82%; in [9], 3.15%; in assay [10], 0.66%; in assay [11] it was 2.32%; in [12], -0.67%. For the same compound, the inhibition in assay [13] is -0.08%; in assay [14], -0.48%; in assay [15], 0.47%; in [16] it was 0.96%; in [17], 2.69%; in assay [18] it was -6.04%. For the same compound, the inhibition in assay [19] was determined as 0.65%; in assay [20], 1.83%.
On to `Cc1ccc(O)cc1Nc1ccnc2ccc(S(C)(=O)=O)cc12`, for which the inhibition in [1] turned out to be 1.9%; in assay [2], 3.76%; in assay [3] it was 6.8%; in assay [4], 4.31%; in assay [5], 4.71%; in assay [6], 4.36%. The inhibition in [7] is 5.21%; in [8], 2.21%; in assay [9] it was 5.69%; in assay [10], 3.06%; in assay [11], 3.93%; in assay [12] it was 2%. Further, the inhibition in [13] was 4.91%; in [14], 0.5%; in assay [15], 1.8%; in [16], 2.1%; in [17] it was 5.1%; in assay [18], -0.51%. Besides, the figures for the inhibition in assay [19] and in assay [20] were 0.98% and 2.94%, respectively.
